Test results as given in the supplement of paper PMC10498489.
About 330 (14%) of roughly 2,300 compounds showed activity.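 Rule for the calls: active = median modified Z-score above 1.96; inactive = 1.96 or below.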 The list is a sample of the results.

system: HepG2 Srxn1-GFP reporter cells (+30 nM CDDO-Me); test: Srxn1-GFP intensity median modified Z-score relative to plate median; higher = stronger NRF2 / oxidative stress reporter activation, active = hit call of the paper; details: 10 µM; exposure time: 24h
In short: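 Per-cell cytoplasmic GFP was measured on confocal images of formaldehyde-fixed, Hoechst-stained HepG2 Srxn1-GFP BAC reporter cells, excluding images with fewer than 100 cells. Before this, the cells (20,000 per well, 96-well plates) were co-exposed for 24 h to compound at 10 μM and an NRF2 activator at 30 nM with ≤0.1% DMSO, in three replicate plates. Each value is the median over replicates of the per-plate modified Z-score of GFP intensity. That score was scaled with 1.4826 × median absolute deviation.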

Srxn1-GFP intensity median modified Z-score, inactive:
O=C1CCc2ccc(OCCCCN3CCN(c4cccc(Cl)c4Cl)CC3)cc2N1 [euspeclibcmpd879] 0.292
Oc1cc2c(cc1O)C1c3ccc(O)c(O)c3OCC1(O)C2 (stereo not drawn) [euspeclibcmpd1605] -0.437
CC(=O)NCCc1ccc(O)c(C2C(=O)C(=O)c3c(c(O)c4c(C(=O)O)c(C(=O)O)c(O)cc4c3O)C2=O)c1 (stereo not drawn) [euspeclibcmpd1580] -0.208
CC(=O)OCC(=O)[C@@]1(O)CCC2C3CC=C4CC(=O)CC[C@]4(C)C3C(=O)C[C@@]21C (stereo partly drawn) [euspeclibcmpd74] -0.793
CC[C@H]1OC(=O)C(C)[C@@H](O[C@H]2C[C@@](C)(OC)[C@@H](O)[C@H](C)O2)[C@H](C)[C@@H](O[C@@H]2O[C@H](C)C[C@H](N(C)C)[C@H]2O)[C@](C)(O)C[C@@H](C)[C@@H]2N[C@@H](COCCOC)O[C@H]([C@H]2C)[C@]1(C)O (stereo partly drawn) [euspeclibcmpd652] -0.125
CCc1c(C)cn(C(=O)NCCc2ccc(S(=O)(=O)NC(=O)N[C@H]3CC[C@H](C)CC3)cc2)c1O [euspeclibcmpd697] -0.793
N=C(N)NCC1COC2(CCCCC2)O1 (stereo not drawn) [euspeclibcmpd1929] -0.0176
CCS(=O)(=O)CCn1c([N+](=O)[O-])cnc1C [euspeclibcmpd439] 0.00367
CC(C)C(N)C(=O)OCCOCn1cnc2c(=O)[nH]c(=N)[nH]c21 (stereo not drawn) [euspeclibcmpd757] 0.568
CC(=O)Oc1c(C)cccc1C(=O)O [euspeclibcmpd1264] -0.393
CC(=O)COc1ccc2c(C)cc(=O)oc2c1 1.43
CC(O)CN1CCN(CC(=O)O)CCN(CC(=O)O)CCN(CC(=O)O)CC1 (stereo not drawn) [euspeclibcmpd2179] -0.14
CC1(C)O[C@@H]2CC3C4CC=C5CC(=O)C=C[C@]5(C)C4[C@@H](O)C[C@]3(C)[C@]2(C(=O)CO)O1 (stereo partly drawn) [euspeclibcmpd859] -0.247
CC(C)(CO)C(=O)C(O)NCCC(=O)NCCSSCCNC(=O)CCNC(=O)C(O)C(C)(C)CO (stereo not drawn) [euspeclibcmpd1231] -0.621
C=CCSCC(N)C(=O)O (stereo not drawn) [euspeclibcmpd1339] -0.44
Clc1ccc(CON=C(Cn2ccnc2)c2ccc(Cl)cc2Cl)c(Cl)c1 [euspeclibcmpd747] -0.564
C/C1=C/CC(C)(C)/C=C/C/C(C)=C/CC1 [euspeclibcmpd1338] 0.112
COC(=O)[C@@]1(C)CCC[C@]2(C)c3ccc(O)c(C(C)C)c3CCC12 (stereo partly drawn) [euspeclibcmpd1676] 1.46
COc1cc(/C=C/C(=O)N2CC=CCC2=O)cc(OC)c1OC [euspeclibcmpd1434] 1.01
CCN(CC)CCCC(C)N=c1cc[nH]c2cc(Cl)ccc12 (stereo not drawn) [euspeclibcmpd325] -0.157
C[C@H](CCC(=O)NCC(=O)O)[C@H]1CCC2C3C(C[C@H](O)[C@@]21C)[C@@]1(C)CC[C@@H](O)CC1C[C@H]3O (stereo partly drawn) [euspeclibcmpd1671] -0.257
Cc1ccc(-c2nc(CSc3nc(C)c(C)n3CC3CCCO3)co2)c(C)c1 (stereo not drawn) 1.14
COC(=O)c1c(OC)cc2c(c1C)Oc1c(Cl)c(O)c(Cl)c(C)c1C(=O)O2 [euspeclibcmpd1672] 0.324
CC1=C2CC(=O)C=C[C@]2(C)C2C(C1)C1CC[C@](O)(C(=O)COC(=O)CCC(=O)O)[C@@]1(C)C[C@@H]2O (stereo partly drawn) [euspeclibcmpd2224] -0.845
CC(=O)O[C@H]1C[C@@H](OC(C)=O)C(C)(C)C2CC(=O)[C@]3(C)C(CC[C@@]4(C)[C@H](c5ccoc5)OC(=O)C5O[C@]543)[C@]21C (stereo partly drawn) [euspeclibcmpd1589] 0.448
COC1=CC(=O)C=C(OC)C1=O [euspeclibcmpd2007] 0.392
COC(=O)C1=C(C)N=C(C)C(C(=O)OC)C1c1ccccc1[N+](=O)[O-] (stereo not drawn) [euspeclibcmpd208] -0.363
O=C(Nc1ccc(Br)cc1Cl)c1cc(Cl)ccc1O 0.489
CN1CCC[C@@H]1Cc1c[nH]c2ccc(CCS(=O)(=O)c3ccccc3)cc12 [euspeclibcmpd938] -0.193
COc1ccccc1N1CCN(CCCNc2cc(=O)n(C)c(=O)n2C)CC1 [euspeclibcmpd1121] -0.334
COc1ccc(/C=C/C(=O)c2ccc(O)cc2O)cc1 [euspeclibcmpd1445] 1.77
CC(C)CCCC(C)C1CCC2C3CC[C@H]4CCCC[C@]4(C)C3CC[C@]12C (stereo partly drawn) [euspeclibcmpd1324] 1.13
CC1=c2c(C)c(O)c(C(=O)O)c(O)c2=CO[C@@H]1C [euspeclibcmpd1555] 1.14
O=C(O)c1nc2cc(Cl)c(Cl)cc2[nH]c1=O [euspeclibcmpd1804] -0.361
CCC1OC(=O)C(C)C(=O)C(C)[C@@H](OC2O[C@H](C)C[C@H](N(C)C)[C@H]2O)[C@](C)(OC)CC(C)C(=O)C(C)[C@@H]2N(CCCCn3cnc(-c4cccnc4)c3)C(=O)O[C@]12C (stereo partly drawn) [euspeclibcmpd733] -0.17
COc1cc(-c2coc3cc(OC)c(OC)c(OC)c3c2=O)cc(OC)c1OC [euspeclibcmpd1402] -0.364
O=C(O[C@@H]1Cc2c(O)cc(O)cc2O[C@@H]1c1cc(O)c(O)c(O)c1)c1cc(O)c(O)c(O)c1 [euspeclibcmpd1546] 1.25
C=C(C)[C@@H]1CC[C@]2(C)CC[C@]3(C)[C@@H](CCC4[C@@]5(C)CC[C@H](OC(C)=O)C(C)(C)C5CC[C@]43C)C12 (stereo partly drawn) [euspeclibcmpd1452] -0.35
CC(C=Cc1c(C)c(O)c2ccccc2c1O)=CCC[C@H](C)CCC[C@H](C)CCCC(C)C [euspeclibcmpd621] -0.697
CN1CCN(C2N=c3cc(Cl)ccc3=Nc3ccccc32)CC1 (stereo not drawn) [euspeclibcmpd804] 0.387
CCN(CC)CCNC(=O)c1cc(Br)c(N)cc1OC [euspeclibcmpd1122] 0
CCc1cc(Cl)c(OC)c(C(=O)NCC2CCCN2CC)c1O (stereo not drawn) [euspeclibcmpd333] 0.457
O=c1ccc2ccccc2o1 [euspeclibcmpd1076] -0.351
CCN(CC)C(=O)C1(c2ccccc2)CC1CN (stereo not drawn) [euspeclibcmpd689] -0.729
CNC[C@@H](O)c1ccc(O)c(O)c1 [euspeclibcmpd110] -0.782
CCn1c(O)c(-c2ccccc2)[nH]c1=O [euspeclibcmpd780] -0.504
CC(=O)OCC(OC(C)=O)C(OC(C)=O)C(OC(C)=O)C(OC(C)=O)C(COC(C)=O)OC(C)=O (stereo not drawn) [euspeclibcmpd1364] -0.434
CC(=O)OCC(=O)[C@@]1(O)CCC2C3CC=C4CC(=O)C=CC4(C)C3[C@@H](O)C[C@@]21C (stereo partly drawn) [euspeclibcmpd242] -0.458
CC1(C)O[C@@H]2CC3C4CC=C5CC(=O)C=C[C@]5(C)[C@@]4(F)[C@@H](O)C[C@]3(C)[C@]2(C(=O)CO)O1 (stereo partly drawn) [euspeclibcmpd303] -0.909
CC(=O)OCC(CCn1cnc2c[nH]c(=N)nc21)COC(C)=O [euspeclibcmpd712] 0.533
Cc1cc(=O)cc(O)o1 [euspeclibcmpd1585] 0.226
O=C(Oc1cccc2cccnc12)c1ccccc1Cl 1.65
O=c1oc2ccccc2cc1O [euspeclibcmpd2250] -0.381
COC1(C)CCC2OC2(C)CCC2C1CC2(C)C (stereo not drawn) [euspeclibcmpd2008] -0.165
Cc1cc(=O)oc2cc(O)c(O)cc12 [euspeclibcmpd1370] -0.517

Srxn1-GFP intensity median modified Z-score, active:
Cn1c(SC2CCCCC2=O)nnc1-c1cccc(Br)c1 (stereo not drawn) 4.66
COc1ccc(C(=O)/C=C/c2ccccc2)cc1 [euspeclibcmpd1565] 26.7
CO[C@H]1CC(O[C@@H]2/C(C)=C/C[C@@H]3C[C@@H](C[C@]4(C=C[C@H](C)[C@@H](C5CCCCC5)O4)O3)OC(=O)C3=CC(C)[C@@H](O)[C@H]4OC/C(=C\C=C\[C@@H]2C)[C@@]34O)O[C@@H](C)C1O[C@H]1C[C@H](OC)[C@@H](O)[C@H](C)O1 (stereo partly drawn) [euspeclibcmpd131] 8.87
COc1ccc2c(c1)CCC1C2CC[C@@]2(C)C1CC[C@@H]2O (stereo partly drawn) [euspeclibcmpd2297] 4.5
COc1ccc(-c2cc(=O)c3c(OC)c(OC)c(OC)c(OC)c3o2)cc1 [euspeclibcmpd1464] 6.78
CC[C@@]1(O)CC(=O)c2c(cc3c(O)c4c(O)ccc(O)c4c(O)c3c2O)C1C(=O)OC (stereo partly drawn) [euspeclibcmpd1470] 70.7
COc1cc(OC)c2c(OC)c(-c3ccc4c(c3)OCO4)c(=O)oc2c1 [euspeclibcmpd2227] 2.22
CCc1nn(CCCN2CCN(c3cccc(Cl)c3)CC2)c(=O)n1CCOc1ccccc1 [euspeclibcmpd461] 8.98
C=C[C@H]1C[N@]2CC[C@H]1C[C@@H]2[C@@H](O)c1ccnc2ccc(OC)cc12 [euspeclibcmpd2428] 1.98
Cc1nc2sccn2c(=O)c1CCN1CCC(=C(c2ccc(F)cc2)c2ccc(F)cc2)CC1 [euspeclibcmpd532] 7.86
O=C(CCc1ccc(O)cc1)c1c(O)cc(O)cc1O [euspeclibcmpd1518] 16.3
COc1ccc(-c2ccc3cc(C(=O)O)ccc3c2)cc1C12CC3CC(CC(C3)C1)C2 [euspeclibcmpd491] 3.08
Oc1c(Br)cc(Br)c2cccnc12 [euspeclibcmpd1032] 4.39
